Article PMC12820563, “FoxP3 forms a head-to-head dimer in vivo and stabilizes its multimerization on adjacent microsatellites”
Whole data set: some 16,000 sequences, median “rpm ratio (pull-down/input)” near 0.5, cut for the highest 2% near 5.5. This is one part of a sample in which the highest values are shown more often than they occur.

Molecular target: T1, MBP-FoxP3dN (Mus musculus, UniProt Q99JB6 188-423)
T1 sequence: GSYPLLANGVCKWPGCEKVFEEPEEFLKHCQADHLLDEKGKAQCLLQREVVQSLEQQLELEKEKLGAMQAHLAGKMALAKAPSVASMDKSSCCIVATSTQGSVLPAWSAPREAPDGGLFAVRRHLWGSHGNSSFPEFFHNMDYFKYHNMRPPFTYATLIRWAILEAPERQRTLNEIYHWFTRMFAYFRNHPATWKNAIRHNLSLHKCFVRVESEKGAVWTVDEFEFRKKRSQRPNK
Experiment: PD-seq (MBP pull-down with sequencing); 20 mM Tris-HCl pH 7.5, 100 mM NaCl, 1.5 mM MgCl2, 0.4 uM protein, 0.1 uM dsDNA library, 30 min, room temperature, amylose pull-down; high values mean tight binding
Conditions: protein: recombinant; tags: His6-MBP; chain copies: 2; dsDNA, one strand shown
In short: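 His6-MBP-tagged mouse FoxP3 or FoxP1 fragment lacking the N-terminus, expressed in E. coli, was mixed at 0.4 µM with 0.1 µM Klenow-filled double-stranded degenerate DNA library. Incubation was 30 min at room temperature in Tris pH 7.5 buffer with NaCl and MgCl2. Complexes were caught on amylose resin and washed three times; DNA was released with proteinase K, PCR-barcoded and Illumina-sequenced. Binding is reads-per-million enrichment, pull-down over input, with replicates pooled.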

Which binding signal does the source give for “GATGATTGTTCTCCCAGCTGATGAATTAAAGTGTTCGAGTAAACAAATTTTCCTAATCTTTCTGTTCAAGCGCCATCTAC” here?
Its binding signal is 0.592 RPM ratio (pull-down/input).

For “GATGATTGTTCTCCCAGCTGATGAATTGTGGCGTTCGAGTAAACAAATTTTCCTAATCTTTCTGTTCAAGCGCCATCTAC”, which binding signal is on record?
The binding signal was 2.54 RPM ratio (pull-down/input).

Which binding signal does the source give for “GATGATTGTTCTCCCAGCTGATGAATTGCCCAACTCGAGTAAACAAATTTTCCTAATCTTTCTGTTCAAGCGCCATCTAC” here?
The binding signal was 0.42 RPM ratio (pull-down/input).

Which binding signal does the source give for “GATGATTGTTCTCCCAGCTGATGAATTGTTGCATTCGAGTAAACAAATTTTCCTAATCTTTCTGTTCAAGCGCCATCTAC” here?
Its binding signal is 7.63 RPM ratio (pull-down/input).

“GATGATTGTTCTCCCAGCTGATGAATTTATTCTATCGAGTAAACAAATTTTCCTAATCTTTCTGTTCAAGCGCCATCTAC” was tested. Which binding signal did it give?
Its binding signal is 0.549 RPM ratio (pull-down/input).

Which binding signal does the source give for “GATGATTGTTCTCCCAGCTGATGAATTGGTCTCTTCGAGTAAACAAATTTTCCTAATCTTTCTGTTCAAGCGCCATCTAC” here?
Its binding signal is 0.388 RPM ratio (pull-down/input).

Which binding signal does the source give for “GATGATTGTTCTCCCAGCTGATGAATTTAGTTACTCGAGTAAACAAATTTTCCTAATCTTTCTGTTCAAGCGCCATCTAC” here?
The binding signal was 3.04 RPM ratio (pull-down/input).

Which binding signal does the source give for “GATGATTGTTCTCCCAGCTGATGAATTGTCGCATTCGAGTAAACAAATTTTCCTAATCTTTCTGTTCAAGCGCCATCTAC” here?
The binding signal was 6.14 RPM ratio (pull-down/input).

“GATGATTGTTCTCCCAGCTGATGAATTGTATGATTCGAGTAAACAAATTTTCCTAATCTTTCTGTTCAAGCGCCATCTAC” was tested. Which binding signal did it give?
Its binding signal is 2.94 RPM ratio (pull-down/input).

With “GATGATTGTTCTCCCAGCTGATGAATTATGATGGTCGAGTAAACAAATTTTCCTAATCTTTCTGTTCAAGCGCCATCTAC” as the sequence, how does the binding signal read?
Its binding signal is 1.33 RPM ratio (pull-down/input).

Which binding signal does the source give for “GATGATTGTTCTCCCAGCTGATGAATTATGTCTTTCGAGTAAACAAATTTTCCTAATCTTTCTGTTCAAGCGCCATCTAC” here?
Its binding signal is 1.78 RPM ratio (pull-down/input).

Which binding signal does the source give for “GATGATTGTTCTCCCAGCTGATGAATTATGTTCATCGAGTAAACAAATTTTCCTAATCTTTCTGTTCAAGCGCCATCTAC” here?
The binding signal was 1.09 RPM ratio (pull-down/input).

With “GATGATTGTTCTCCCAGCTGATGAATTAGGTGGCTCGAGTAAACAAATTTTCCTAATCTTTCTGTTCAAGCGCCATCTAC” as the sequence, how does the binding signal read?
The binding signal was 0.625 RPM ratio (pull-down/input).

For “GATGATTGTTCTCCCAGCTGATGAATTTTTTATCTCGAGTAAACAAATTTTCCTAATCTTTCTGTTCAAGCGCCATCTAC”, which binding signal is on record?
The binding signal was 0.243 RPM ratio (pull-down/input).

“GATGATTGTTCTCCCAGCTGATGAATTGTTAGGCTCGAGTAAACAAATTTTCCTAATCTTTCTGTTCAAGCGCCATCTAC” was tested. Which binding signal did it give?
The binding signal was 0.88 RPM ratio (pull-down/input).

For “GATGATTGTTCTCCCAGCTGATGAATTGCATCGGTCGAGTAAACAAATTTTCCTAATCTTTCTGTTCAAGCGCCATCTAC”, which binding signal is on record?
Its binding signal is 1.43 RPM ratio (pull-down/input).

“GATGATTGTTCTCCCAGCTGATGAATTATGTTGATCGAGTAAACAAATTTTCCTAATCTTTCTGTTCAAGCGCCATCTAC” was tested. Which binding signal did it give?
Its binding signal is 7.26 RPM ratio (pull-down/input).

“GATGATTGTTCTCCCAGCTGATGAATTATGATGATCGAGTAAACAAATTTTCCTAATCTTTCTGTTCAAGCGCCATCTAC” was tested. Which binding signal did it give?
The binding signal was 1.63 RPM ratio (pull-down/input).

With “GATGATTGTTCTCCCAGCTGATGAATTATGTTGTTCGAGTAAACAAATTTTCCTAATCTTTCTGTTCAAGCGCCATCTAC” as the sequence, how does the binding signal read?
The binding signal was 7.62 RPM ratio (pull-down/input).

How did the binding signal turn out when “GATGATTGTTCTCCCAGCTGATGAATTATGTGTTTCGAGTAAACAAATTTTCCTAATCTTTCTGTTCAAGCGCCATCTAC” was run?
The binding signal was 4.42 RPM ratio (pull-down/input).

For “GATGATTGTTCTCCCAGCTGATGAATTTCGGAGGTCGAGTAAACAAATTTTCCTAATCTTTCTGTTCAAGCGCCATCTAC”, which binding signal is on record?
The binding signal was 0.25 RPM ratio (pull-down/input).

How did the binding signal turn out when “GATGATTGTTCTCCCAGCTGATGAATTATTTATGTCGAGTAAACAAATTTTCCTAATCTTTCTGTTCAAGCGCCATCTAC” was run?
Its binding signal is 2.12 RPM ratio (pull-down/input).

Which binding signal does the source give for “GATGATTGTTCTCCCAGCTGATGAATTGTTCGACTCGAGTAAACAAATTTTCCTAATCTTTCTGTTCAAGCGCCATCTAC” here?
Its binding signal is 0.414 RPM ratio (pull-down/input).

Which binding signal does the source give for “GATGATTGTTCTCCCAGCTGATGAATTTTTTGAATCGAGTAAACAAATTTTCCTAATCTTTCTGTTCAAGCGCCATCTAC” here?
The binding signal was 0.229 RPM ratio (pull-down/input).

With “GATGATTGTTCTCCCAGCTGATGAATTAGCTTCTTCGAGTAAACAAATTTTCCTAATCTTTCTGTTCAAGCGCCATCTAC” as the sequence, how does the binding signal read?
The binding signal was 0.901 RPM ratio (pull-down/input).

Which binding signal does the source give for “GATGATTGTTCTCCCAGCTGATGAATTTGCCATCTCGAGTAAACAAATTTTCCTAATCTTTCTGTTCAAGCGCCATCTAC” here?
The binding signal was 2.56 RPM ratio (pull-down/input).

With “GATGATTGTTCTCCCAGCTGATGAATTCTAAGTGTCGAGTAAACAAATTTTCCTAATCTTTCTGTTCAAGCGCCATCTAC” as the sequence, how does the binding signal read?
Its binding signal is 0.48 RPM ratio (pull-down/input).

With “GATGATTGTTCTCCCAGCTGATGAATTGTACCCATCGAGTAAACAAATTTTCCTAATCTTTCTGTTCAAGCGCCATCTAC” as the sequence, how does the binding signal read?
Its binding signal is 0.472 RPM ratio (pull-down/input).

For “GATGATTGTTCTCCCAGCTGATGAATTGTAGTAATCGAGTAAACAAATTTTCCTAATCTTTCTGTTCAAGCGCCATCTAC”, which binding signal is on record?
The binding signal was 1.03 RPM ratio (pull-down/input).

“GATGATTGTTCTCCCAGCTGATGAATTTGTTATGTCGAGTAAACAAATTTTCCTAATCTTTCTGTTCAAGCGCCATCTAC” was tested. Which binding signal did it give?
Its binding signal is 6.84 RPM ratio (pull-down/input).

“GATGATTGTTCTCCCAGCTGATGAATTAGTCTTATCGAGTAAACAAATTTTCCTAATCTTTCTGTTCAAGCGCCATCTAC” was tested. Which binding signal did it give?
Its binding signal is 0.725 RPM ratio (pull-down/input).

Which binding signal does the source give for “GATGATTGTTCTCCCAGCTGATGAATTGAGTTAATCGAGTAAACAAATTTTCCTAATCTTTCTGTTCAAGCGCCATCTAC” here?
The binding signal was 0.369 RPM ratio (pull-down/input).

For “GATGATTGTTCTCCCAGCTGATGAATTGTGTAAATCGAGTAAACAAATTTTCCTAATCTTTCTGTTCAAGCGCCATCTAC”, which binding signal is on record?
The binding signal was 0.96 RPM ratio (pull-down/input).

For “GATGATTGTTCTCCCAGCTGATGAATTAGGCACGTCGAGTAAACAAATTTTCCTAATCTTTCTGTTCAAGCGCCATCTAC”, which binding signal is on record?
Its binding signal is 1.03 RPM ratio (pull-down/input).

Which binding signal does the source give for “GATGATTGTTCTCCCAGCTGATGAATTCTTTTTGTCGAGTAAACAAATTTTCCTAATCTTTCTGTTCAAGCGCCATCTAC” here?
Its binding signal is 0.437 RPM ratio (pull-down/input).

With “GATGATTGTTCTCCCAGCTGATGAATTTGTTTTCTCGAGTAAACAAATTTTCCTAATCTTTCTGTTCAAGCGCCATCTAC” as the sequence, how does the binding signal read?
Its binding signal is 7.21 RPM ratio (pull-down/input).

How did the binding signal turn out when “GATGATTGTTCTCCCAGCTGATGAATTCACAGCATCGAGTAAACAAATTTTCCTAATCTTTCTGTTCAAGCGCCATCTAC” was run?
Its binding signal is 0.801 RPM ratio (pull-down/input).

For “GATGATTGTTCTCCCAGCTGATGAATTATGTTCTTCGAGTAAACAAATTTTCCTAATCTTTCTGTTCAAGCGCCATCTAC”, which binding signal is on record?
The binding signal was 1.3 RPM ratio (pull-down/input).

How did the binding signal turn out when “GATGATTGTTCTCCCAGCTGATGAATTATGTTGGTCGAGTAAACAAATTTTCCTAATCTTTCTGTTCAAGCGCCATCTAC” was run?
The binding signal was 6.57 RPM ratio (pull-down/input).

Which binding signal does the source give for “GATGATTGTTCTCCCAGCTGATGAATTATCTTGGTCGAGTAAACAAATTTTCCTAATCTTTCTGTTCAAGCGCCATCTAC” here?
The binding signal was 0.323 RPM ratio (pull-down/input).

With “GATGATTGTTCTCCCAGCTGATGAATTTGCAATTTCGAGTAAACAAATTTTCCTAATCTTTCTGTTCAAGCGCCATCTAC” as the sequence, how does the binding signal read?
Its binding signal is 2.77 RPM ratio (pull-down/input).

How did the binding signal turn out when “GATGATTGTTCTCCCAGCTGATGAATTAAGCCTCTCGAGTAAACAAATTTTCCTAATCTTTCTGTTCAAGCGCCATCTAC” was run?
The binding signal was 5.69 RPM ratio (pull-down/input).
